POLK inh: qHTS for Inhibitors of Polymerase Kappa; purified Pol kappa, fluorescent DNA synthesis assay, 10 min; Potency, µM (top dose mostly 107 µM), without a hit: at the highest dose activity, negative = inhibition, most hits filed as inhibitors; 400,000 compounds, 0.53% hits; AID 588579, 2011; further: on the % scale 0 is the no-effect control and ±100 the full control effect
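First, compounds were pin-transferred onto 10 nM Pol kappa. After 15 min at room temperature, substrate was added to 50 nM final. Fluorescence was then measured kinetically at 0 and 10 min.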
POLB inh: qHTS Assay for Inhibitors of DNA Polymerase Beta | P06746 | Pol beta primer extension/strand displacement, fluorescence kinetic | Potency, µM (top dose mostly 114 µM), inactives show at the top dose activity change, negative = inhibition, most hits filed as inhibitors | 340,000 compounds, 1.3% hits; further: on the % scale 0 is the no-effect control and ±100 the full control effect
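Enzyme-only controls used 10 nM Pol beta; buffer lacking enzyme served as negative control. Compound preincubated 15 min, then 50 nM substrate added; 0 and 10 min reads at room temperature.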
TDP1 block: qHTS Assay for Inhibitors of Tyrosyl-DNA Phosphodiesterase (TDP1). Tyrosyl-DNA phosphodiesterase 1 (Homo sapiens), Q9NUW8. recombinant TDP1, AlphaScreen DNA substrate cleavage. Potency, µM (top dose mostly 130 µM), inactives show at the highest dose activity change, negative = inhibition, most hits filed as inhibitors. 350,000 compounds, 0.28% hits. AID 485290, 2010; further: on the % scale 0 is the no-effect control and ±100 the full control effect; nearly all actives have a fitted effect of over 40% in size
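Enzyme-compound mixtures sat 15 min at room temperature, followed by a 5 min reaction with 15 nM final substrate and 10 min with AlphaScreen beads. Recombinant human Tdp1 was used at 1 nM final.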
FEN1 inh: qHTS Assay for the Inhibitors of Human Flap endonuclease 1 (FEN1); P39748; 390,000 compounds, 0.35% hits; Potency, µM (highest dose often 114 µM), for the others: top-dose activity change, negative = inhibition, actives largely listed as inhibitors; AID 588795, 2011; Recombinant FEN1 flap cleavage, fluorescence, 15 min; further: on the % scale 0 is the no-effect control and ±100 the full control effect; nearly all actives have a fitted effect of over 65% in size
Target sequence (P39748 whole entry, looked up): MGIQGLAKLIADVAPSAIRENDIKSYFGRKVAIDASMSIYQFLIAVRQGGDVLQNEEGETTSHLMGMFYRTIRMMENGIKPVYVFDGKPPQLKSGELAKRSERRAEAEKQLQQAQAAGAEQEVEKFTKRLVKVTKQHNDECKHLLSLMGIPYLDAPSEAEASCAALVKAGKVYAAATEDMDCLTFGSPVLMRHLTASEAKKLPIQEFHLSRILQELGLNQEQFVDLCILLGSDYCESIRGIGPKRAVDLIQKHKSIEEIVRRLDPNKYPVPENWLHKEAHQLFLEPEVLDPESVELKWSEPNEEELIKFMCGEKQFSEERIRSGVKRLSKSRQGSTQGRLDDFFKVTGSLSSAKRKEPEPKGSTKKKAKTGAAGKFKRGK
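Enzyme 10 nM, 15 min RT preincubation with compound; start with substrate 50 nM final; reads at 0 and 15 min; qHTS titration, four-parameter Hill fit.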
Pol iota inh: qHTS for Inhibitors of Polymerase Iota. DNA polymerase iota (Homo sapiens), Q9UNA4. Pol iota fluorescent replication assay, 10 min. Potency, µM (titrated, usually from 115 µM), for inactives: at the highest dose activity, negative = inhibition, actives largely listed as inhibitors. 390,000 compounds, 1% hits. AID 588590, 2011
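Fluorescent replication assay read twice, at 0 min and 10 min after adding 50 nM (final) substrate. Enzyme (10 nM) and compounds were first incubated 15 min at room temperature; enzyme-free buffer wells were negative controls.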
Pol eta inh: qHTS for Inhibitors of Polymerase Eta; DNA polymerase eta (Homo sapiens), Q9Y253; recombinant Pol eta, fluorescent DNA replication assay; Potency, µM (top dose mostly 114 µM), for the others: top-dose activity change, negative = inhibition, hits mostly inhibitors; 390,000 compounds, 1.2% hits; further: on the % scale 0 is the no-effect control and ±100 the full control effect
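Pol eta (10 nM) was preincubated with compounds for 15 min at room temperature, after which fluorescent replication substrate (50 nM final) was added to start the reaction. Fluorescence was read kinetically at 0 and 10 min.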
An asterisk follows results filed as active; u = inconclusive; x = no result shown; ! = not active in a repeat; [ ] = another dose, or the depositor's remark. This is a sample that favours compounds with a hit; in the whole collection about 2.4% have one here. The call rests on the fitted dose curve; in most records, active means well fitted curve in the direction sought with a large enough effect; inconclusive means small, poorly fitted or top-dose-only effect, or another doubt; inactive means no such curve, though single readings can be large; an effect the other way counts as inactive or inconclusive. Potency means the concentration at half of the fitted maximal effect.

SMILES	POLK inh	POLB inh	TDP1 block	FEN1 inh	Pol iota inh	Pol eta inh
O=C(COC(=O)c1ccc([N+](=O)[O-])o1)Nc1ccc(Br)cc1F	-15%	x	1%	u	-18%	-9%
Cc1[nH]c2ccccc2c1/C=C/c1ccnc2ccccc12	6%	x	x	u	25%	x
CCC(C)CC(C)CC(C)C(=O)/C=C(/O)C(C)CC(C)C/C=C/C(C)C(O)C(C)C(O)CC1CCC(C)(C)O1 (configuration not stated)	-5%[60.1 µM]	x	3%	x	x	x
COc1ccc(N2C=C3C(=O)C(C)(OC(=O)C4CCCC4)C(=O)C=C3C=C2c2ccsc2)cc1 (configuration not stated)	x	x	7%[21 µM]	x	x	x
COc1ccc(/C=C/C(=O)c2cc(Br)ccc2O)cc1OC	-4%	0%	8%	-2%	1%	-4%
CCN1/C(=C/c2ccc3cc(C)cc(C)c3[n+]2CC)Sc2cc(C)ccc21	-24%	50µM*	5%	u	-26%	79µM*
O=c1cc(-c2ccco2)oc2ccc(Cl)cc12	0%	-11%	0%	-1%	28%	-20%
CSCC[C@@H](N)C(=O)O	5%[19.4 µM]	x	1%	x	x	x
COc1cc(/C=C2\C(=N)N3N=C(S(C)(=O)=O)SC3=NC2=O)cc(OC)c1OCCOc1cccc(C)c1	-8%	u	x	-8%	93%	u
CC(C)N=c1scc(-c2cccs2)n1/N=C/c1ccc(O)c(O)c1O	u	2.2µM*	12%	-19%	u	u
O=C(/C=C/c1ccc(O)c([N+](=O)[O-])c1)c1ccc2ccccc2c1	-4%	u	x	u	u	22µM*
CCC(=O)c1ccc(OCC(=O)N2CCN(S(=O)(=O)c3ccc(Cl)s3)CC2)cc1	u	x	-3%	-13%	u	45µM*
C=C(C)[C@@H]1C2=CC(C(=O)OC)=C(C[C@@H](C(=C)C)[C@H]3O[C@H]3C3=C[C@H]1OC3=O)O2	-16%	x	1%	-1%	u	x
C[n+]1cccc2ccc3c(c21)OC(N)=C(C#N)C3c1ccccc1 (configuration not stated)	-16%	3%	12%	-10%	18µM*	-3%
CC(C)c1ccc(-c2noc(SCC(=O)N3CCCCC3C)n2)cc1 (configuration not stated)	-7%	0%	3%	-3%	-2%	-5%
Cc1ccc(-c2cnn(-c3ccccc3)c2N)cc1	-19%	10%	x	9%	-30%	-10%
CCc1cc(-c2n[nH]c(C)c2-c2ccccc2Cl)c(O)cc1OC	0%	5%	x	-14%	89µM*	-16%
CN1CCN(C2=C(NS(=O)(=O)c3ccccc3)C(=O)c3ccccc3C2=O)CC1	-10%	6%	5%	12%	30%	10%
CN(C)c1ccc(/C=C/c2ccnc3c(Cl)ccc(Cl)c23)cc1	-21%	x	x	2%	u	x
CCOC(=O)c1ccc(NC(=O)CSc2nc(-c3cccs3)cc(C(F)(F)F)c2C#N)cc1	12%	-23%	1%	11%	42%	-11%
O=C(NNC(=O)c1ccc(Br)s1)NC1CCCCC1	-16%	22µM*	56µM*	8%	19%	-10%
CCN(CC)C(=O)CC(c1ccc(OC)cc1)c1c(OC)cc(OC)c2ccc(=O)oc12 (configuration not stated)	u	u	-13%	1%	79µM*	u
CC(=O)N[C@H](Cc1c[nH]c2ccccc12)C(=O)O	16%	x	x	-4%	23%	-6%
O=[N+]([O-])c1cc(CN(CCO)CCO)ccc1O	u	50µM*	3%	-10%	25µM*	u
C=CCN1C=C2C(=O)C(C)(OC(=O)CCC(=O)OC)C(=O)C=C2C=C1C1CC1 (configuration not stated)	-5%	-15%	11%[12.3 µM]	5%	85%	-4%
SMILES	POLK inh	POLB inh	TDP1 block	FEN1 inh	Pol iota inh	Pol eta inh
Cc1ccc(/C=C2\S/C(=N/S(=O)(=O)c3cccs3)NC2=O)cc1	-34%	2%	7%	u	40µM*	25µM*
Cc1c(NS(=O)(=O)c2cc(C(=O)NCCN(C)C)ccc2Cl)c(=O)n(-c2ccccc2)n1C	u	45µM*	x	-10%	u	-26%
O=C1/C(=C/c2cccs2)SC(=S)N1NS(=O)(=O)c1ccccc1	-14%	-4%	0%	2%	-2%	0%
COc1cccc(NC(=O)CN(C)C(=O)CCc2nc3sc4c(c3c(=O)[nH]2)CCCC4)c1	-24%	35µM*	-5%	2%	28µM*	22µM*
CC(=O)Nc1ccc(S(=O)(=O)N2CCNC(=O)C2)cc1	-16%	x	1%	-1%	91%	-12%
CCN1CCN(CCCNC(=O)Cn2c(-c3cccs3)cc3cc(F)ccc32)CC1	-10%	4%	-2%	4%	27%	-12%
CCCCCCCCCCCCCCCC[n+]1ccc(C)c2ccccc21	-20%	x	x	79µM*	-2%	x
Cc1cc(C(=O)NNS(=O)(=O)c2cc(C(=O)O)ccc2Cl)c(C)n1-c1ccccc1	u	x	x	9%	u	22µM*
CCOc1cccc(CNc2ccc(O)cc2)c1OCc1ccc(Cl)cc1Cl	-18%	-1%	4%	-11%	3.2µM*	u
O=C1CC(c2ccco2)Sc2nc3ccccc3n21 (configuration not stated)	50µM*	-2%	10%	-12%	20µM*	7%
O=c1cc(-c2ccc(O)cc2)oc2c(C3OCC(O)C(O)C3O)c(O)c(C3OC(CO)C(O)C(O)C3O)c(O)c12 (configuration not stated)	50µM*	18µM*	x	u	u	7.9µM*
O=C(CSc1nnc2c3ccccc3c3ccccc3c2n1)Nc1ccccc1	x	u	6%	x	x	x
O=C1CCCC2CCCCN12 (configuration not stated)	-2%[158 µM]	x	6%[373 µM]	x	x	x
O=C(NCc1ccco1)C1Cc2ccccc2CN1C(=O)c1ccco1 (configuration not stated)	u	22µM*	x	11%	32µM*	32µM*
CCc1cc2cc3c(cc2nc1SCC(=O)Nc1nccs1)OCO3	-2%	0%	1%	-10%	71µM*	8%
O=c1c2c3nc4ccccc4nc3n(/N=C/c3ccco3)c2ncn1CCC1=CCCCC1	u	28µM*	0%	7%	22µM*	u

Screens from PubChem.
